Reference: PubChem BioAssay AID652142 (Molecular Libraries Program, Specialized Chemistry Center, …, 2013)
Among all 2,400 compounds or so, fewer than 10 were called active. No rule for the calls is given here. Not all results are given here.

target: Rac GTPase-activating protein 1 (Homo sapiens) (UniProt Q9H0H5); experiment: MgcRacGAP inhibitors via phosphate release, confirmation, orthogonal assay, biochemical, inorganic phosphate detection, Rac1 (AID 652142); settings: MgcRacGAP/Rac1F28L GTP hydrolysis, Biomol green phosphate; stronger effect = higher value; concentration not given here
Sequence (Q9H0H5 whole entry, looked up): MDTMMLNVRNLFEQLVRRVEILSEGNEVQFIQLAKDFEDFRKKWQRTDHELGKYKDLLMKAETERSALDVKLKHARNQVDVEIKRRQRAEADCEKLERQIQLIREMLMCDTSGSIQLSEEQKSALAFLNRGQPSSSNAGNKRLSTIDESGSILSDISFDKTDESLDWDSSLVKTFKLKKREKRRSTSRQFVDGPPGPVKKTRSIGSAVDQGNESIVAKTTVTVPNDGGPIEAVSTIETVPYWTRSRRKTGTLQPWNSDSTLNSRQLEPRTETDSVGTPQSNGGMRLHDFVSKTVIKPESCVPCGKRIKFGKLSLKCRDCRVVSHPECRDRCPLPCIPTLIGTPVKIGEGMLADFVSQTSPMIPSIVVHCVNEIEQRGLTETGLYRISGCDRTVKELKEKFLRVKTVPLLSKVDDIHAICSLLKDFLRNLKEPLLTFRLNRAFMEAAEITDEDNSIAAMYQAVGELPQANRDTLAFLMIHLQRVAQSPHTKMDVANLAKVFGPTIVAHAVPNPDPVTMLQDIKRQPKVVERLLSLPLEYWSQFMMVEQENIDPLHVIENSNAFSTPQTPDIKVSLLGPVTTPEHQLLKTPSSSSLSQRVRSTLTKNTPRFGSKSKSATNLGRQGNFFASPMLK

inhibition, inactive:
CN(C)CCNc1ccc(CO)c2oc3ccc(O)cc3c(=O)c12 14.8%
CN(C)c1ccc(/C=C/c2ccc3ccccc3[n+]2C)cc1 41%
Oc1ccc(/C=C/c2ccc3ccccc3n2)cc1 35.5%
O=C1/C(=C\c2ccc(O)cc2)SC(=S)N1/N=C/c1ccc(O)cc1 13.5%
COc1ccccc1C(=O)N1CCN(Cc2cccnc2)CC1 19.7%
CN(C)c1ccc(/C=C2/C[N+](C)(C)C/C(=C/c3ccc(N(C)C)cc3)C2=O)cc1 25.4%
Cc1cc(O)ccc1NC(=O)c1ccccc1 36%
Cc1cc(C)c2nc(C)cc(N/N=C/c3ccc(O)cc3)c2c1 41.9%
COc1cc(/C=C2\SC(=S)N(Nc3ccccc3)C2=O)ccc1O 19.2%
O=C(Oc1ccc(N(C(=O)c2ccncc2)S(=O)(=O)c2cccs2)cc1)c1ccncc1 26.2%
CCOc1cc(/C=C2\C(=O)N(CCc3ccc(OC)c(OC)c3)C(C)=C2C(=O)OC)ccc1O 20.6%
O=C(CN1CCN(c2ccc(O)cc2)CC1)NCC(=O)Nc1ccc(F)c(F)c1F 24.8%
O=C(COc1ccccc1C(=O)N/N=C\c1ccc(O)c(O)c1)N/N=C/c1ccc(O)c(O)c1 8.94%
COc1ccc(NC2CCCN(C(=O)c3ccc4[nH]c(C)c(C)c4c3)C2)cc1 (stereo not given) 17.9%
COc1cc(/C=N/NC(=O)CCn2c3ccccc3c3ccccc32)ccc1O 21%
COCCCNC1=C(C#N)C(=O)NC(c2cccs2)S1 (stereo not given) 40.4%
CN(C)CCNc1ccc(CO)c2sc3ccc(O)cc3c(=O)c12 12.6%
NC(CSS(=O)(=O)O)=NCCC12CC3CC(CC(O)(C3)C1)C2 34.4%
C=CCn1c(SCC(=O)Nc2ccc(N(C)C)cc2)nnc1-c1cccc(C)c1 15.5%
CCOc1cc(-c2nc3ccccc3s2)ccc1O 30.1%
Oc1ccc(/C=N/Nc2nn3cnnc3c3ccccc23)cc1 25.8%
Oc1ccc(/C=N/n2c(-c3ccco3)csc2=Nc2cccnc2)c(O)c1 23.8%
Cc1ccc(S(=O)(=O)c2cc(Nc3ccccc3)ccc2O)cc1 11.6%
Cc1cc(C)n(CC(O)CN2c3ccccc3Sc3ccccc32)n1 (stereo not given) 32.2%
CC(C)C1=Nc2cccc3cccc(c23)N1 22.3%
COc1nc(Nc2ccc(O)cc2)nc(OC(C(F)(F)F)C(F)(F)F)n1 18.1%
Clc1cccc(N/N=C/c2ccc(N3CCOCC3)s2)c1 29.3%
CCOC(=O)C1CCN(Cc2cn[nH]c2-c2ccccc2)CC1 27.9%
CCOc1cc(/C=N/NC(=O)Nc2ccccc2)ccc1O 23.6%
CCOc1cc(/C=C(\C#N)c2[nH]nc(N)c2C#N)ccc1O 29.6%
Cc1cc(-c2ccccc2)nc(N/N=C/c2ccc(O)cc2)n1 18.1%
CCOC(=O)C1=C(C)Nc2ccccc2S1 35.2%
C=CCOc1ccccc1CN1CCCN(C)CC1 22.3%
CCOc1cc(/C=C(\C#N)C(=O)NCC2CCCO2)ccc1O (stereo not given) 23.9%
CN1C(=O)NC(c2ccc(O)cc2)C2=C1CN(c1ccc(O)cc1)C2=O (stereo not given) 24.1%
Cc1ccnc(Nc2nc(-c3ccc(O)c(O)c3)cs2)c1 23.8%
CCOC(=O)c1nc(Nc2ccc(Nc3ccccc3)cc2)c2ccccc2n1 32%
Oc1ccc(NC(=S)N=Nc2c(O)[nH]c3ccc(Br)cc23)cc1 26.7%
CCOC(=O)c1[nH]c2ccccc2c1NC(=S)Nc1cccc(C)c1C 18.1%
CCN(CC)c1ccc(C(=C2C=CC(=[N+](CC)CC)C=C2)c2ccccc2)cc1 28%
CC(C)N=c1scc(-c2ccco2)n1/N=C/c1ccc(O)c(O)c1 27.8%
O=C1CSC(=S)N1Nc1ccccc1 17.3%
CCc1cc(-c2n[nH]c(CCC(=O)O)c2-c2nc3ccccc3n2C)c(O)cc1O 30.8%
Nc1nc(=S)c2[nH]c(=S)[nH]c2[nH]1 35.5%
CC(C(=O)NCC(=O)Nc1ccc(F)c(F)c1F)N1CCN(c2ccc(O)cc2)CC1 (stereo not given) 20.8%
